Assay results as given in PubChem BioAssay (NCI).
The panel holds about 83,000 compounds, 20% with a hit somewhere; the sample as a whole holds those more often.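 Note: values are percent growth. 100 is the growth of untreated cells, values between 100 and 0 indicate rising inhibition; between -100 and 0 indicates cell death.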 Values without a mark were called inactive. Activity calls are given as the source filed them. Rule for the calls: active = growth percent below 10; inactive = the rest.

test system: HL-60(TB) leukemia; experiment: NCI-60 one-dose screen, 48 h (100 = growth as untreated, 0 = no growth, -100 = all killed); details: 10 µM unless noted

SMILES	growth
CC(=O)Nc1ccc2c(c1)C(N1CC3CCC(CC3)C1)c1ccccc1-2 (stereo not given)	52.3%
Cc1cnc(NC(=O)C(Cc2ccccc2)NC(=O)c2ccccc2)s1 (stereo not given)	38.7%
CCCCCCC/C=C/[C@H]1O[C@]2(O)C(=O)C=C3C[C@@H](O[C@@H]4O[C@H](CO)[C@@H](O)C(O)[C@@H]4O)C[C@@H]3[C@H]2C=C1C (stereo not given in full)	-46.4% (active)
COc1cc(CCn2nnc3c(Nc4ccc(N5CCOCC5)cc4)ncnc32)cc(OC)c1	106%
O=C(Nc1cccc(Cl)c1)Nc1ncc(CCNc2ncnc3ccsc23)s1	8.72% (active)
Brc1ccc(Oc2ccc(Nc3ncnc4onc(-c5ccccc5)c34)cc2)cc1	101%
CSCCC(NC(=O)c1ccccc1)C(=O)N/N=C1\S/C(=C/c2ccc(Cl)cc2)C(=O)N1C (stereo not given)	51.6%
Cc1ccc(CCCC(=O)O)c(C)c1	98.3%
Nc1ncc(-c2ccc3ncnc(N4CCc5ccc(Cl)cc54)c3c2)cn1	-51.1% (active)
O=C(Nc1ccc2[nH]c3ccccc3c2c1)c1ccccc1Cl	9.41% (active)
O=S(=O)(O)c1cccc2cccnc12	94%
NS(=O)(=O)c1cnccc1Sc1ccncc1S(N)(=O)=O	82.5%
FC(F)(F)c1cc(N2CCCCC2)nc(NCCCNc2ccnc3cc(Cl)ccc23)n1	42.1%
CCCCCCCCCCCC(c1ccccc1)[N+](C)(C)C (stereo not given)	-30.5% (active)
COc1cc(/C=C/c2cc(O)c3cc(C(C)=O)c(=O)oc3c2)cc2c1O[C@]1(C)CC[C@@H](O)C(C)(C)[C@H]1C2	4.64% (active)
COc1cc2c(cc1OCCCOc1cc3c(cc1OC)C(=O)N1CC(F)(F)C[C@H]1C=N3)N=C[C@@H]1CC(F)(F)CN1C2=O	-12.2% (active)
Brc1ccc2[nH]cc(-c3cncn3CCc3ccccc3)c2c1	39.3%
COC(CC(F)F)c1cn(S(=O)(=O)c2ccc(C)cc2)c2ccccc12 (stereo not given)	8.92% (active)
Clc1cccc(Cl)c1Nc1ccc2nnc(-c3ccncc3)n2n1	88.7%
COc1cc(/C=C/c2cc(/C=C/c3ccc(O)c(OC)c3)n(-c3ccccc3)c(=O)n2)ccc1O	70.9%

SMILES	growth
O=C(CI)OCC(COC(=O)CI)OC(=O)CI	53.3%
CCCCCCCCCCCCCCCC1=NC(C)(C)CN1C(C)C	-62.9% (active)
COc1ccc(-c2cc(-c3nnc(SCC(=O)Nc4ccc(/C(C)=N\O)cc4)n3-c3ccccc3)c3cc(OC)ccc3n2)cc1	31.8%
CCc1c(Cl)nc(N)nc1Nc1ccc(C)c(C)c1	88.1%
COc1cc2cc(Oc3ccc(NC(=O)Nc4ccc(Cl)c(Cl)c4)cc3)c(C)nc2cc1OCCN1CCCCC1	44.1%
CCOC(=O)c1c(C)nc2c(c1N)C(=O)C(=O)N2Cc1ccc(C(F)(F)F)cc1	43.5%
CC(C)NCC(O)COc1ccc(CCOCC2CC2)cc1 (stereo not given)	92.8%
CC1=C2[C@@H](CC1)[C@]1(C)O[C@@](C(C)C)(C[C@H]1OC(=O)[C@H](C)O)[C@H]2OC(=O)/C=C/c1ccccc1	89.1%
COc1cc(/C=C2\CN(C(=O)OC(C)(C)C)C/C(=C\c3ccc(O)c(OC)c3)C2=O)ccc1O	97.1%
CCOC(=O)c1cnc2sc(-c3ccc(OC)cc3)nc2c1Cl	93.8%
C=C1CC2(OC1=O)C(=O)N(CCCCCCCN1C(=O)C3(CC(=C)C(=O)O3)c3ccccc31)c1ccccc12 (stereo not given)	11.7%
Nc1c(C(=O)c2ccccc2)sc2nc(-c3cc4ccccc4o3)cc(-c3ccc(Cl)cc3)c12	114%
O=C(Nc1ccc(Oc2cccc(F)c2)c(Cl)c1)c1cnccn1	3.12% (active)
O=c1[nH]c(-c2ccccn2)nc2sc3c(c12)CCCCCC3	10.9%
O=C(OCc1ccc2c(Cl)cc(Cl)c(O)c2n1)c1cc2ccccc2[nH]1	-36.1% (active)
CCOC(=O)c1cc(C(=O)c2cc(OC)cc(OC)c2)n2nc(C)ccc12	-16.5% (active)
CC1CC(O)CC(C)(C)C1.CC1CC(O)CC(C)(C)C1.CC1CC(O)CC(C)(C)C1.CC1CC(O)CC(C)(C)C1.[Ti] (stereo not given)	104%
COc1cc2nn(-c3ccccc3N)nc2cc1OC	102%
NS(=O)(=O)c1ccc(C(=O)N=Nc2c(O)[nH]c3c(F)cccc23)cc1	102%
COc1cc(OC)c(/C=C/C(=O)c2c(OC)cccc2OC)c(OC)c1	7.89% (active)
